Screens deposited in PubChem by National Center for Advancing Translational Sciences (NCATS).
BAZ2B block = BAZ2B (human) inhibition; Q9UIF8; AlphaScreen BAZ2B-H3K14Ac peptide displacement; Potency, µM (top dose mostly 114 µM), inactives show at the top dose activity change, negative = inhibition, hits mostly inhibitors; 360,000 compounds, 4.4% hits; further: on the % scale 0 is the no-effect control and ±100 the full control effect; nearly all actives have a fitted effect of over 60% in size
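AlphaScreen luminescence quantifies BAZ2B engagement of H3K14Ac peptide; the protein and biotinylated peptide are both at 50 nM final, buffer PBS pH 7.4 with 0.01% Tween-20, all steps at room temperature.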
Sfp PPTase inh = blocks B. subtilis Sfp PPTase activity | Biochemical Sfp PPTase activity, qHTS | Q9F4F7 | Potency, µM, inactives show largest response in the series, negative = inhibition, hits mostly inhibitors | 310,000 compounds, 3.5% hits | AID 1490;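 further: the enzyme is Sfp with the accession as filed and its product quenches rhodamine fluorescence; 0% = enzyme reaction without inhibitor and -100% = no enzyme wells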
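Compounds were incubated with enzyme (final 15 nM) for 15 min at room temperature before substrate addition started the reaction. Fluorescence at 525 nm excitation, 598 nm emission was recorded immediately and after 30 minutes.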
HP1b chromo inh = inhibitors of HP1-beta chromodomain binding to methylated histone tails; P83916; AlphaScreen HP1-beta / biotin-H3K9me3 peptide binding; Potency, µM (highest dose often 114 µM), without a hit: top-dose activity change, negative = inhibition, hits mostly inhibitors; 390,000 compounds, 0.56% hits; AID 540317; further: nearly all actives have a fitted effect of over 70% in size
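Compound inhibition of the preformed complex between 50 nM HP1-beta and 50 nM biotinylated H3K9me3 peptide was read by AlphaScreen. Buffer was PBS pH 7.4 with 0.01% Tween-20. Incubations ran 30 min at room temperature, with 10 ug/mL donor/acceptor beads.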
PLK1 PBD inh = blocks phosphopeptide binding to human PLK1 polo-box domain | 360,000 compounds, 2.8% hits | Potency, µM, inactives show max response, negative = inhibition, most hits filed as inhibitors | Plk1 PBD binding of FITC phosphopeptide, fluorescence polarization | P53350; further: series mostly up to about 57 µM; on the % scale 0 is the no-effect control and ±100 the full control effect; nearly all actives have a fitted effect of over 65% in size
JMJD2A Tudor = inhibitors of human JMJD2A Tudor domain. Potency, µM (titrated, usually from 114 µM), for inactives: at the highest dose activity change, negative = inhibition, actives largely listed as inhibitors. AlphaScreen JMJD2A-Tudor / H3K4me3 peptide binding. O75164. 390,000 compounds, 4.4% hits. AID 504339; further: on the % scale 0 is the no-effect control and ±100 the full control effect; nearly all actives have a fitted effect of over 50% in size
G9a inh = G9a (human) methyltransferase inhibition; G9a H3K9 monomethylation, AlphaScreen, 2 h; Q96KQ7; 350,000 compounds, 8.8% hits; Potency, µM (doses to about 102 µM), inactives show at the highest dose activity, negative = inhibition, actives largely listed as inhibitors; further: on the % scale 0 is the no-effect control and ±100 the full control effect; nearly all actives have a fitted effect of over 75% in size
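AlphaScreen read-out: biotin-H3K9 peptide (500 nM) methylation by 20 nM enzyme with 20 uM SAM, 2 h at room temperature after 15 min compound preincubation; anti-monomethyl H3K9 antibody plus donor/acceptor beads, 10 min dark.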
* = called active by the depositor; ? = inconclusive; nt = no result given; [ ] = dose if it differs, or a comment. Rows were chosen to be rich in hits. Some 12% of all compounds tested hit in one or more screens of this group. The call rests on the fitted dose curve; in most records, active means well fitted curve in the direction sought with a large enough effect; inconclusive means small, poorly fitted or top-dose-only effect, or another doubt; inactive means no such curve, though single readings can be large; an effect the other way counts as inactive or inconclusive. Potency means the concentration at half of the fitted maximal effect.

SMILES | BAZ2B block | Sfp PPTase inh | HP1b chromo inh | PLK1 PBD inh | JMJD2A Tudor | G9a inh
Cc1ccc(-c2nc3ccc([N+](=O)[O-])cc3[nH]2)cc1 | -35% | 10% | 13% | -8% | -33% | ?
CC1C(=O)C(C)(C)C(=O)OC1c1ccccc1 (stereo unspecified) | -14% | 7% | 38% | -8% | -11% | 8%[59 µM]
O=c1[nH]nc(Sc2ncnc3sccc23)n1CCc1ccccc1 | -5% | 8% | 66% | -20% | -20% | 40µM*
Cc1ccc(-c2cc(C(F)(F)F)n3ncc(C(=O)O)c3n2)cc1 | -3% | 7% | 14% | 30µM* | -11%[11.4 µM] | ?
COCc1ccc(C(=O)N2CCCC(Nc3ccc4c(c3)OCCO4)C2)o1 (stereo unspecified) | -28% | 15% | 0% | 2% | -20% | ?
Nc1n[nH]c2ccccc12 | -4% | 15% | 22% | -10% | -13% | 0%
OC(c1ccccc1)C(NCCNCc1ccccc1)c1ccccc1 (stereo unspecified) | nt | nt | 11%[57 µM] | 0% | -23% | nt
COc1ccc(-c2csc(NS(=O)(=O)c3ccc([N+](=O)[O-])cc3)n2)cc1 | 35µM* | 4% | -21% | ? | ? | ?
CC1(C(=O)CSc2nc3ccccc3s2)CCC(=O)O1 (stereo unspecified) | ? | ? | 37% | 21µM* | 40µM* | 2%[12.7 µM]
O=C(NCCCn1ccnc1)/C(=C/c1ccccc1)NC(=O)c1ccccc1 | ? | 1% | 6% | 24µM* | 45µM* | -14%[12.7 µM]
COc1ccccc1/C=C(\C#N)c1nc(-c2cc3ccccc3oc2=O)cs1 | -1% | nt | 48% | nt | -10% | 2%[59 µM]
O=C1OC(Nc2nc3ccccc3s2)c2ccccc21 (stereo unspecified) | -12% | 5% | 52% | ? | 3% | 50µM*
O=C(CNc1ccc2ccccc2c1)N/N=C/c1cc2ccccc2nc1Cl | ? | -23% | -13% | -1% | ? | 10µM*
CCOC(=O)C1=C(CN2CCN(C)CC2)NC(=O)NC1c1ccc(F)cc1 (stereo unspecified) | 6% | nt | 22% | nt | 10% | 4%[59 µM]
CC(=O)N1c2ccccc2C(=O)C1N1CCN(c2cc(Cl)ccc2C)CC1 (stereo unspecified) | ? | nt | 55% | nt | -29% | 7.9µM*
COc1ccc(S(=O)(=O)N2CCN(Cc3cccc(OC)c3OC)CC2)cc1 | -11% | 13% | 21% | -15% | -9% | 0%[0.501 µM]
CCCCCCCCCCCCCCCCSCC(COC)COP(=O)([O-])OCC[N+](C)(C)C (stereo unspecified) | nt | -1% | nt | nt | nt | nt
O=C1CC2(CCCC2)C(=O)N1CN1CCN(S(=O)(=O)c2ccc(Cl)c(Cl)c2)CC1 | -19% | nt | 37% | -4% | -1% | 7%[12.7 µM]
COc1ccc(C2C=C(c3ccc(F)cc3)NC(=S)N2)cc1OC (stereo unspecified) | ? | 21% | ? | -21% | -30% | 45µM*
Cc1ccc(C(=O)N/C(=C/c2ccc(Cl)cc2)C(=O)NCC2CCCO2)cc1 (stereo unspecified) | 6% | 2% | 33% | 4% | 3% | 22%[59 µM]
O=C(/C=C/c1ccco1)N1CCN(S(=O)(=O)c2ccc(F)c(F)c2F)CC1 | -23% | 40µM* | 28% | -7% | -8% | ?
C#CCNC(=O)C1=C[C@H](C(C)(C)C)C[C@H](OCCCCO)O1 | nt | nt | 49% | -2% | -12% | nt
COc1ccc(Nc2nc(OC)nc(OC)n2)cc1 | 0% | -3% | 29% | 0% | -10% | 25%
Nc1cc(Cl)ccc1N1CCCCCC1 | -38% | -1% | -14% | -24% | -24% | 10µM*
N#CC(C#N)=C(Nc1ccccc1)c1ccccc1 | -11% | -11% | 15% | -9% | -13% | 2%
Cc1sc2nc(CN3CCCC3)nc(Cl)c2c1C | -10% | -7% | 8% | ? | -12% | ?
Cc1ccccc1Nc1c(-c2cccs2)nc2cccc(C)n12 | ? | nt | -7% | nt | ? | -49%[59 µM]
